From PubChem BioAssay (NCATS)
Records with an inconclusive call do not appear. Calls of active or inactive are those of the source. Unless noted, the call rests on the fitted dose curve; in most records, active means well fitted curve in either direction with a large enough effect (not every such curve was filed as active); inconclusive means small, poorly fitted or top-dose-only effect, or another doubt; inactive means flat fitted curve, though single readings scatter.

Assays:
[1] = tested on: HIV-1 nucleocapsid protein NCp7 (binding to TG oligonucleotide); experiment: HIV Nucleocapsid (AID 346; call rule not given here;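 further: potency means the concentration at half of the fitted maximal effect; potency is for inhibitors that block NC binding and lower polarization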); conditions: HIV-1 NC / fluorescein-TGTGTGTG probe, fluorescence polarization
In short: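 10 nM TG4xF probe with 100 nM nucleocapsid protein in high-salt Hepes pH 7.5 (250mM NaCl) containing 1uM ZnCl2 and reducing agents. Compound inhibition of binding was read as fluorescein polarization after 1 hr at room temperature.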

[2] = biological target: Lysosomal acid glucosylceramidase (Homo sapiens) (UniProt P04062); experiment: Glucocerebrosidase-p2 (AID 348; in the data active means potency below about 10 µM; further: potency means the concentration at half of the fitted maximal effect); conditions: purified GBA, blue fluorogenic substrate, 40 min
In short: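 Normal human glucocerebrosidase (0.2 nM) with blue fluorogenic substrate (80 uM final) in citrate/phosphate pH 5.9 with 10mM sodium taurocholate, 0.01% tween-20; 40 min RT, NaOH/glycine stop; fluorescence Ex 365/Em 440; AC50 from a titration from 0.6 nM upwards.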

[3] = AP1 Signaling Pathway (AID 357);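 further: ME-180 reporter cells stimulated with EGF at its EC50 level; on the % scale 0 is the no-effect control and ±100 the full control effect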
In short: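 Modulation of EGF-driven AP-1 transcription was assessed with a beta-lactamase reporter in ME-180 cells. Compound and EC50 EGF were co-incubated 5 hours at 37 °C before 2.5-hour CCF4 loading at room temperature and dual-emission reading.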

[4] = biological target: Cytochrome P450 1A2 (Homo sapiens) (UniProt P05177); experiment: p450-cyp1a2 (AID 410; calls by dose curve; further: potency means the concentration at half of the fitted maximal effect;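 on activity change, negative = inhibition: -100% = full effect of reference inhibitor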)
In short: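 Luminescent demethylation readout: Luciferin-ME (100uM, equal to Km) turned over by 20nM CYP1A2 for 60 min at room temperature after NADPH regeneration addition, following 10 min compound preincubation. Normalization used 57 uM furafylline as full inhibition.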

[5] = NFAT Signaling Pathway (AID 444); conditions: Jurkat NFAT-bla M1, carbachol, beta-lactamase ratio, 5 h; at 7.69 µM (top of the series);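 further: carbachol stimulus at about its EC50 of 1 µM final; on the % scale 0 is the no-effect control and ±100 the full control effect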
In short: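 Read-out: CCF4 FRET ratio (460 nm/530 nm) after 1 h RT dye loading, used for %activity and AC50 from titration series. Cells: Jurkat NFAT-β-lactamase/M1 line, treated with compound plus 1 uM carbachol for 5 h, 37 °C.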

[6] = Stat Signaling Pathway (AID 446);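 further: ME-180 cervical cancer cells given 40 pM IL-6 alongside compound; SIE-controlled beta-lactamase reporter measured as 460/530 nm FRET emission ratio; on the % scale 0 is the no-effect control and ±100 the full control effect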
In short: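 FRET read-out (405 nm excitation, 460/530 nm emission) of a beta-lactamase reporter under a STAT-inducible element in ME-180 cervical carcinoma cells. Cells with compound receive 40 pM IL-6 for 5 h. Values are normalised to AC90 stimulation and AC90 JAK-inhibitor controls.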

[7] = biological target: Glucocorticoid receptor (Homo sapiens) (UniProt P04150); experiment: GR-EFC Redistribution (AID 451; calls by dose curve; further: potency means the concentration at half of the fitted maximal effect); conditions: CHO-K1 GR-EFC translocation, beta-gal luminescence, 2 h
In short: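 Translocation of GR-ED fusion to nuclear EA restores b-gal, read by luminescence after 1 h room-temperature detection. Engineered CHO-K1 biosensor cells, 1,000/well, exposed 2 h at 37 C to titrations up to 46 uM final.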

[8] = biological target: Mitogen-activated protein kinase 10 (Mus musculus) (UniProt Q61831); experiment: JNK3 AlphaScreen Assay (AID 530);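 further: kinase came from lysate of stimulated human HepG2 cells; signal reports phosphorylation of biotinylated GST-cJun 1-79 at Ser73 with 10 µM ATP; on the % scale 0 is the no-effect control and ±100 the full control effect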
In short: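 qHTS titrations with 15 min compound pre-incubation before adding ATP (10 uM final). Read-out: AlphaScreen of Ser73-phosphorylated biotin-GST-cJun using HepG2 lysate JNK3 activated by IL-1β and TNFα.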

[9] = biological target: 3',5'-cyclic-AMP phosphodiesterase 4B (Homo sapiens) (UniProt Q07343); experiment: qHTS Assay for Inhibitors of PDE-IV (AID 607; active means well fitted activation curve with a large enough effect in the main read-out, with a control signal flat, not every such curve was filed as active; further: % of control where 0% means no effect)
In short: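 Cell-based read-out of cAMP via a modified cyclic nucleotide-gated channel and membrane potential dye (535/590 nm) in HEK293 cells expressing PDE4 endogenously. Compounds tested up to 22.9 uM final; 100 uM RO 20-1724 reference.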

[10] = qHTS Assay for Lipid Storage Modulators (AID 1519; calls by dose curve); conditions: Drosophila S3 cells, BODIPY lipid droplet/cell ratio, laser cytometry, cells loaded with oleic acid; for activity change, negative = inhibition: at 57.5 µM (top of the series)
In short: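 Cells seeded at 5,000 per well were treated with compounds over a concentration series and loaded with oleic acid (400 uM, as added). Lipid droplet fluorescence (488 nm excitation, 500-530 nm channel) was read by laser-scanning cytometry and normalized to 20 uM Triacsin C.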

[11] = biological target: Cytochrome P450 3A4 (Homo sapiens) (UniProt P08684); experiment: qHTS Assay for Inhibitors and Substrates of Cytochrome P450 3A4 (AID 884; active means well fitted curve in the direction sought with a large enough effect; an effect the other way counts as inactive or inconclusive; further: potency means the concentration at half of the fitted maximal effect; nearly all actives have a fitted effect of over 50% in size)
In short: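 Luminescent readout of luciferin produced by CYP3A4 (20 nM) dealkylation of Luciferin-PPXE, 25 uM (its KM). NADPH-driven reaction ran 60 min at RT after 10 min compound preincubation; data scaled to 57 uM ketoconazole as 100% inhibition.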

[12] = biological target: Cytochrome P450 3A4 (Homo sapiens) (UniProt P08684); experiment: qHTS Assay for Activators of Cytochrome P450 3A4 (AID 885; active means well fitted curve in the direction sought with a large enough effect; an effect the other way counts as inactive or inconclusive; further: nearly all actives have a fitted effect of over 65% in size)
In short: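 Luminescent readout of luciferin formed from 25 uM Luciferin-PPXE (KM level) by 20 nM CYP3A4 in 200 mM KPO4, with 60 min NADPH-driven reaction at room temperature after 10 min compound exposure. Ketoconazole (57 uM) defined 100% inhibition.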

[13] = biological target: Cytochrome P450 2D6 (Homo sapiens) (UniProt P10635); experiment: qHTS Assay for Inhibitors and Substrates of Cytochrome P450 2D6 (AID 891; active means well fitted curve in the direction sought with a large enough effect; an effect the other way counts as inactive or inconclusive; further: potency means the concentration at half of the fitted maximal effect; nearly all actives have a fitted effect of over 60% in size)
In short: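 Luminescent read-out of luciferin formed by 5 nM human CYP2D6 demethylating 30 uM Luciferin-ME EGE (Km level) over 60 min at room temperature after NADPH regeneration addition. Data normalized to full inhibition by 1.43 uM quinidine.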

[14] = biological target: Glucocorticoid receptor (Homo sapiens) (UniProt P04150); experiment: GR-GFP Redistribution (AID 450;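 active means compounds whose dose series gives a full or clear partial fitted curve of increased nuclear translocation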; further: potency means the concentration at half of the fitted maximal effect); conditions: U2OS GR-GFP nuclear translocation, laser cytometry, 2 h
[15] = biological target: Cytochrome P450 2C19 (Homo sapiens) (UniProt P33261); experiment: qHTS Assay for Inhibitors and Substrates of Cytochrome P450 2C19 (AID 899; active means well fitted curve in the direction sought with a large enough effect; an effect the other way counts as inactive or inconclusive; further: on the % scale 0 is the no-effect control and ±100 the full control effect; nearly all actives have a fitted effect of over 60% in size)
In short: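 5nM enzyme + 10uM Luciferin-H EGE (=KM), 50mM KPO4; cpd pin-transferred, 10 min 37C; NADPH regen, 60 min 37C; stopped w/ luciferin detection reagent, 20 min; luminescence. Normalized to 57uM ketoconazole (AC100).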

[16] = measured here: cell count channel max response
[17] = measured here: lipid channel max response

Chain of Cytochrome P450 3A4 (Homo sapiens) (P08684 whole entry, looked up): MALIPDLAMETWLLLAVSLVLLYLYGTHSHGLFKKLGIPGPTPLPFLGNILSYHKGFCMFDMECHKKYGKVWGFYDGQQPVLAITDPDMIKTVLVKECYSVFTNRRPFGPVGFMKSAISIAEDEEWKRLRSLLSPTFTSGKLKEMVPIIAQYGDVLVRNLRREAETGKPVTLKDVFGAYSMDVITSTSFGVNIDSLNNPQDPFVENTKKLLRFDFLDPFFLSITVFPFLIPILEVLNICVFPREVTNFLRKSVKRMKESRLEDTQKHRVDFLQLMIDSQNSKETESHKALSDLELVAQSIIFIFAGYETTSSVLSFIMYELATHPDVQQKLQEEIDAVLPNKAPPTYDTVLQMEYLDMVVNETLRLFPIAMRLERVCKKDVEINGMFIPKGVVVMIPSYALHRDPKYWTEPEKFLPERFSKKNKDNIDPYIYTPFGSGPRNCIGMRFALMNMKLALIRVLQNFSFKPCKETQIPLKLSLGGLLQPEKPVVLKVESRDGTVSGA
Chain of Glucocorticoid receptor (Homo sapiens) (P04150 whole entry, looked up, the tested form may be a part): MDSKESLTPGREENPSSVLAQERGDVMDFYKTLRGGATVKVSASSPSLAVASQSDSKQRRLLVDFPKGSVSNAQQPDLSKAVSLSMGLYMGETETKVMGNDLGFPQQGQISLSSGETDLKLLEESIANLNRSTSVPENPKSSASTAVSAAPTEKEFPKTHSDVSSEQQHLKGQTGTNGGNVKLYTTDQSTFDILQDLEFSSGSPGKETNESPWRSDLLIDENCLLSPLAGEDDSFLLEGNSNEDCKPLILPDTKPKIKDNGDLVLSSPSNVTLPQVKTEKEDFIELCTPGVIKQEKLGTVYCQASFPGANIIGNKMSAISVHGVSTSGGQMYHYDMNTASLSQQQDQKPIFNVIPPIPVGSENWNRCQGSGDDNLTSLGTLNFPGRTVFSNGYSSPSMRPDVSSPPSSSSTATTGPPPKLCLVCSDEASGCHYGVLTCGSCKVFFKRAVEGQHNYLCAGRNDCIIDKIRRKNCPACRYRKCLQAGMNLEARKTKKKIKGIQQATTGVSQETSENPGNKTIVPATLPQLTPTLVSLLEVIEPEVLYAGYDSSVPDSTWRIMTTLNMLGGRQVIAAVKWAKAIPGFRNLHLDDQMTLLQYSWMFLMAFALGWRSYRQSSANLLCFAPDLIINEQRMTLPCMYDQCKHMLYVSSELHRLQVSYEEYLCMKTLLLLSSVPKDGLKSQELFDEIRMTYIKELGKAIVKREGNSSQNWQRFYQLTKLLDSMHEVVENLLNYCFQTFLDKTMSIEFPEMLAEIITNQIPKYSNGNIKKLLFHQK
Chain of Lysosomal acid glucosylceramidase (Homo sapiens) (P04062 whole entry, looked up): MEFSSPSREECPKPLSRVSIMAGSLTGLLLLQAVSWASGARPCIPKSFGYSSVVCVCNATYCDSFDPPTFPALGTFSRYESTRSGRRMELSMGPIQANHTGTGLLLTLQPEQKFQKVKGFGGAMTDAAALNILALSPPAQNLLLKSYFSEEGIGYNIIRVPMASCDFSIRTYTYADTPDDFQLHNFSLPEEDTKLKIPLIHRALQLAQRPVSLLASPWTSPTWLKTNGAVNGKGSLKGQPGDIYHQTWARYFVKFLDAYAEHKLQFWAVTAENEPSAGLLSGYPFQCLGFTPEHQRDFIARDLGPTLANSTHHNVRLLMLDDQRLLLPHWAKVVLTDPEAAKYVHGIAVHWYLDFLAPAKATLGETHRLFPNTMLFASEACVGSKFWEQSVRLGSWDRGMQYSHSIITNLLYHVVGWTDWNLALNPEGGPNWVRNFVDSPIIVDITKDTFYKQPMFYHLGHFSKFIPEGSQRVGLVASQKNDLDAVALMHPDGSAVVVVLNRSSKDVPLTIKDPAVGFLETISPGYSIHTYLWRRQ
Chain of 3',5'-cyclic-AMP phosphodiesterase 4B (Homo sapiens) (Q07343 whole entry, looked up): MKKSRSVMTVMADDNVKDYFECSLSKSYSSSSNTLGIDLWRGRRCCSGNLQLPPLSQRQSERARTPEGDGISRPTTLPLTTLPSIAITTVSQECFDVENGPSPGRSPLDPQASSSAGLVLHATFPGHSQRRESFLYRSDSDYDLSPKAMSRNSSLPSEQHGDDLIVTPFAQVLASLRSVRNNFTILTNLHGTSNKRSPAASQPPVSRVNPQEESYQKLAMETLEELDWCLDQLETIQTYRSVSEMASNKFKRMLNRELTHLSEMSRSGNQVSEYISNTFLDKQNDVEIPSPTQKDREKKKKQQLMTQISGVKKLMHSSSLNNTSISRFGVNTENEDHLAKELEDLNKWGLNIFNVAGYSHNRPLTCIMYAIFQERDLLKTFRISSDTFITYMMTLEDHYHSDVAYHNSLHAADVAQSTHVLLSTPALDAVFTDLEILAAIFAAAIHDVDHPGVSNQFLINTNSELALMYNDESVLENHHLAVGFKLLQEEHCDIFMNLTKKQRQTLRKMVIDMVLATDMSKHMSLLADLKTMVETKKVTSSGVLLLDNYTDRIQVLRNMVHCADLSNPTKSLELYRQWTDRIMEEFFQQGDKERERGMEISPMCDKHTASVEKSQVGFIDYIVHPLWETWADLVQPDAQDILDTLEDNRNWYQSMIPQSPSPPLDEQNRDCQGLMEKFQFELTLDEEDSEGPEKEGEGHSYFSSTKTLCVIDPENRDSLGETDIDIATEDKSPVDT
Chain of Cytochrome P450 1A2 (Homo sapiens) (P05177 whole entry, looked up): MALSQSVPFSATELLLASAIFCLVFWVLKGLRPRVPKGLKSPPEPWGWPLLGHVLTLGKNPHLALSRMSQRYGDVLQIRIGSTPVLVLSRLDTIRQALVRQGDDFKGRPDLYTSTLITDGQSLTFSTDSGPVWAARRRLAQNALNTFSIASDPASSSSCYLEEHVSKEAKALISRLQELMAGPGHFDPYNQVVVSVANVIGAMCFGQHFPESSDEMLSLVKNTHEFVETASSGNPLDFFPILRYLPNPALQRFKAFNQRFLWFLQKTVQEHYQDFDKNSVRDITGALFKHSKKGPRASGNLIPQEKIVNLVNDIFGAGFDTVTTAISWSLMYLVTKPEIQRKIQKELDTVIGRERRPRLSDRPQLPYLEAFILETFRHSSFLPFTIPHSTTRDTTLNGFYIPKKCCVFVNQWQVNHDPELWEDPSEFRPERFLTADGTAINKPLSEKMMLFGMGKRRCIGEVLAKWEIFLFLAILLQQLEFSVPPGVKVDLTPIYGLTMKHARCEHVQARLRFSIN
Chain of Cytochrome P450 2D6 (Homo sapiens) (P10635 whole entry, looked up): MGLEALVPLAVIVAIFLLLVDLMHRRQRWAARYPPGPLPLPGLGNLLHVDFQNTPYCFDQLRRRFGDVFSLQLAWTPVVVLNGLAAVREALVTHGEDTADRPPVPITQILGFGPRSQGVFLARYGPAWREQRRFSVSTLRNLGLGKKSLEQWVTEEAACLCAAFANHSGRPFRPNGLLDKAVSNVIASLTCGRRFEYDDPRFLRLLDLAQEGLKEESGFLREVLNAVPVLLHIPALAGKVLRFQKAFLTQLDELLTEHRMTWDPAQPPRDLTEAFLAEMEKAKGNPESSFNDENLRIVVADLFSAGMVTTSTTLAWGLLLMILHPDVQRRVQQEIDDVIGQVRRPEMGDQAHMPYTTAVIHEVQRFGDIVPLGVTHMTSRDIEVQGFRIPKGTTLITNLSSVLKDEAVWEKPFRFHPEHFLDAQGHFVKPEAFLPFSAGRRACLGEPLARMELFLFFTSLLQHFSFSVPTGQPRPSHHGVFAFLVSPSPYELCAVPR
Chain of Cytochrome P450 2C19 (Homo sapiens) (P33261 whole entry, looked up): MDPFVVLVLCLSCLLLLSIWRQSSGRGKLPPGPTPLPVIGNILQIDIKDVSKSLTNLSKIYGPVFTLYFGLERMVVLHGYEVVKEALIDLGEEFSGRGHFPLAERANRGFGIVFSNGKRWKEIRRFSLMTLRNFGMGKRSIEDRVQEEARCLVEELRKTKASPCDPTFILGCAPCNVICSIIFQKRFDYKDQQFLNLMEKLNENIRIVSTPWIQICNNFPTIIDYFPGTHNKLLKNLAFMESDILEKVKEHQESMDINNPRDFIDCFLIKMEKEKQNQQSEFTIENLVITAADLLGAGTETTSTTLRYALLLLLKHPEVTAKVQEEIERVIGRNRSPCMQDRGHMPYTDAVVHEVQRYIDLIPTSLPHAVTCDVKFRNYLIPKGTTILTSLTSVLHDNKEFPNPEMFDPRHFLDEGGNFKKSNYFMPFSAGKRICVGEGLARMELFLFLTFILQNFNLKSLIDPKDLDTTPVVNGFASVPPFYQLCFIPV

c1cc(CN2CCC3(CCNCC3)CC2)ccn1
10.7%: max response [10, 16]
18.5%: max response [10, 17]
inactive: Potency [1] > 20 µM | Potency [2] > 11.4 µM | outcome [3] | Potency [4] | activity change, negative = inhibition [5] -8.56% | outcome [6] | Potency [7] > 46 µM | outcome [8] | Potency [9] | activity change, negative = inhibition [10] 4.55%

N#Cc1ccc(CN2CC[C@@]3(CCCN(C(=O)Oc4ccccc4)C3)C2)cc1
28.4%: max response [10, 17]
active: Potency [4] 12.6 µM | Potency [11] 7.94 µM | Potency [13] 3.16 µM
inactive: Potency [1] > 20 µM | Potency [2] > 11.4 µM | outcome [3] | activity change, negative = inhibition [5] -16.4% | outcome [6] | Potency [7] > 46 µM | outcome [8] | Potency [9] | Potency [12] | activity change, negative = inhibition [10] 4.98%
20.4%: max response [10, 16]

Cc1nc2cnc(N3CCNCC3)nc2n(C)c1=O
inactive: Potency [1] > 20 µM | Potency [2] > 11.4 µM | outcome [3] | activity change, negative = inhibition [5] 5.09% | outcome [6] | Potency [14] > 9.22 µM | Potency [7] > 46 µM | outcome [8] | Potency [9] | Potency [12] | Potency [15] | activity change, negative = inhibition [10] 5.19%
18.7%: max response [10, 16]
25.8%: max response [10, 17]

COc1ccc(NC(=O)N2CCC3(CC2)CCN(C(=O)Oc2ccccc2)CC3)cc1
-23.2%: max response [10, 16]
-21.9%: max response [10, 17]
inactive: Potency [1] > 20 µM | Potency [2] > 11.4 µM | outcome [3] | activity change, negative = inhibition [5] 5.41% | outcome [6] | Potency [7] > 46 µM | outcome [8] | activity change, negative = inhibition [10] -1.68%

O=C(c1csnn1)N1CCC[C@@]2(CCN(Cc3ccncc3)C2)C1
inactive: Potency [1] > 20 µM | Potency [2] > 11.4 µM | outcome [3] | activity change, negative = inhibition [5] -2.7% | outcome [6] | Potency [7] > 46 µM | outcome [8] | Potency [9] | activity change, negative = inhibition [10] 4.95%
21.7%: max response [10, 16]
28.5%: max response [10, 17]

N#Cc1ccc(CN2CC[C@@]3(CCCNC3)C2)cc1
21.9%: max response [10, 17]
inactive: Potency [1] > 20 µM | Potency [2] > 11.4 µM | outcome [3] | activity change, negative = inhibition [5] -7.45% | outcome [6] | Potency [7] > 46 µM | outcome [8] | Potency [9] | Potency [12] | activity change, negative = inhibition [10] 2.19%
16.6%: max response [10, 16]

O=C(Oc1ccccc1)N1CCC2(CC1)CCN(C(c1ccccc1)c1ccccc1)CC2
inactive: Potency [2] > 11.4 µM | outcome [3] | activity change, negative = inhibition [5] -0.91% | outcome [6] | Potency [7] > 46 µM | outcome [8] | activity change, negative = inhibition [10] 4.05%
13.3%: max response [10, 17]
5.73%: max response [10, 16]
